# Autofluor counter: counter-screen for toxin protease inhibitors: compound fluorescence; compound autofluorescence counterscreen, microsphere flow cytometry; active compounds read high; fluorescence intensity (test concentration not listed); 360,000 compounds, 3.1% hits; AID 624483; in the data active means fluorescence intensity above about 16000; inconclusive means no clear call, values can overlap the other calls
# BoNT A protease: BoNT/A light chain protease inhibitors, primary screen, biochemical, flow cytometry, MLPCN library; Botulinum neurotoxin type A light chain protease (Clostridium botulinum A str. ATCC 3502); multiplex microsphere protease substrate cleavage; inhibition, % at 10 µM; 360,000 compounds, 0.17% hits; further: plate controls were buffer without enzyme for full effect and enzyme alone for no effect
# MazEF act: activators of E. coli MazEF toxin-antitoxin RNase, primary screen, biochemical, fluorescence, uHTS. activation, % at 20 µM. 350,000 compounds, 0.32% hits. FAM/BHQ RNA-DNA oligo cleavage fluorescence, 5 h. Endoribonuclease toxin MazF (Escherichia coli (strain K12)), P0AE70; in the data active means activation above about 50%
# Target sequence (P0AE70 whole entry, looked up): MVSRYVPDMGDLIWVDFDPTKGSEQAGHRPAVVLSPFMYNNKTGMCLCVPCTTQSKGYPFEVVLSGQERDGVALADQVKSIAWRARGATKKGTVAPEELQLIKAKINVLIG
# BoNT-F LC inh: BoNT/F light chain protease inhibitors, primary screen, biochemical, flow cytometry, MLPCN library; inhibition, % at 10 µM; Multiplex microsphere protease cleavage assay; AID 588497, 2011; 360,000 compounds, 0.22% hits; in the data active means inhibition above about 35%, passing the limit was not always enough; inconclusive means no clear call, values can overlap the other calls; further: plate controls were buffer without enzyme for full effect and enzyme alone for no effect
# Anthrax LF prot: Bacillus anthracis LF protease inhibitors, primary screen, biochemical, multiplex microsphere, MLPCN library; AID 588501, 2011; 360,000 compounds, 0.12% hits; multiplex microsphere protease cleavage assay; Lethal factor (Bacillus anthracis), P15917; inhibition, % at 10 µM; further: plate controls were buffer without enzyme for full effect and enzyme alone for no effect
# Starred values were filed as active, the others as inactive; ? = inconclusive; / = no result given. Hits are enriched below; roughly 3.6% of the tested compounds scored in any of these assays. Unless noted, no stated cut-off is given here; in the data, active means inhibition above about 30%; inconclusive means no clear call, values can overlap the other calls; inactive means below that.
SMILES,Autofluor counter,BoNT A protease,MazEF act,BoNT-F LC inh,Anthrax LF prot
Cc1cn(C2CC(OC(=O)C(C)C)C(CO)O2)c(=O)[nH]c1=O (centres undefined),3884,-0.3,2.8,-1.1,-3.4
O=C(CNC(=O)c1ccncc1)N/N=C/c1ccccc1[N+](=O)[O-],2536,-0.3,3.0,-12.0,-1.7
O=C(NCc1ccc(F)cc1)c1cc(-c2cccs2)on1,10320,2.4,-1.0,-0.1,0.2
O=C(CSc1ncnc2nc[nH]c12)N1CCN(c2ccc(Cl)cc2)CC1,16576*,-0.1,10.2,2.7,-4.0
Cc1ccccc1-n1c(-c2ccncc2)n[nH]c1=S,3878,0.8,2.3,5.1,-1.7
COc1ccc(S(=O)(=O)N2CCCOC2CNC(=O)C(=O)NCc2cccnc2)cc1 (centres undefined),5492,2.6,6.7,-5.7,1.8
CSc1ncc(Cl)c(C(=O)NCc2cccnc2)n1,3834,-2.3,2.5,-2.3,2.2
COc1ccccc1-c1cc(C(=O)NCc2ccc(F)cc2)no1,16081,2.4,2.3,-2.1,-1.3
COc1ccc(OC)c(C2=Nn3c(nnc3-c3cccc(OC(C)C)c3)SC2)c1,16655*,-1.2,-5.2,-5.4,-14.7
Cc1ccc(O)c(C(=O)c2cc(C#N)c(=O)n(-c3c(C)n(C)n(-c4ccccc4)c3=O)c2)c1,16705*,-0.6,-217.6,0.2,-1.1
O=C(c1cnn2c(C(F)(F)F)cc(-c3ccc4c(c3)OCO4)nc12)N1CCCC1,21315*,?,2.8,-0.1,-1.0
CCCc1c(O)nc(SCCN(CC)CC)n(C(=O)c2ccccc2)c1=O,23987*,-2.6,2.0,-4.6,-0.2
COC(=O)N1CC(c2ccccc2)CC1=O (centres undefined),19692*,1.1,-9.7,2.6,-0.5
CCCCNC(=O)C1(C)CCCCN1C(=O)c1c(Cl)cccc1Cl (centres undefined),3738,-0.4,/,-8.1,-1.9
O=C(CN1CCCCC1)c1c[nH]c2ccccc12,3702,-1.2,5.8,24.4,-9.1
CCN(CC)C(=O)CSc1nnc(-c2ccncc2)n1N,16267*,-0.3,2.9,1.7,-2.2
COC(=O)COc1cccc(NC(=O)COc2ccccc2)c1,3634,-0.6,4.8,-1.4,-5.0
CCc1c(C)c2ccc(OCC(=O)OC)cc2oc1=O,17530*,?,-4.1,-9.9,-4.9
Cc1ccc(C(=O)C[n+]2cc(-c3ccc(C)cc3)n3c2CCCCC3)cc1,22561*,-7.0,23.8,-6.7,-1.7
O=C(O)c1cc(C(=O)O)c(-c2ccccc2)c(C(=O)O)c1,22323*,-1.4,8.7,-1.3,-3.8
O=C(Nc1ccccc1F)C1CCCN1S(=O)(=O)c1cccc2nsnc12 (centres undefined),5556,1.9,6.6,1.4,5.2
COc1ccccc1N1CC(C(=O)OCC(=O)c2ccc(F)cc2)CC1=O (centres undefined),23806*,-0.2,-6.9,-1.1,-6.3
CCOC(=O)C1=C(C)NC2=C(C(=O)CC(C)(C)C2)C1c1ccc(N(C)C)cc1 (centres undefined),24751*,-3.2,9.7,-6.7,-2.3
COc1ccc2c(c1)c1ncn(CCN3CCCCC3)c(=O)c1n2C,10891,-0.4,4.6,2.3,-6.3
COc1ccc(N2CCN(S(=O)(=O)CCNC(=O)C3CC3)CC2)cc1,6322,0.6,-3.8,1.0,4.5
SMILES,Autofluor counter,BoNT A protease,MazEF act,BoNT-F LC inh,Anthrax LF prot
Cc1ccc(N2CC(C(=O)Nc3nccs3)CC2=O)cc1Cl (centres undefined),23923*,-1.7,-14.7,-1.3,0.6
Cc1nnc(N2C(=O)C(O)=C(C(=O)c3ccco3)C2c2ccc(F)cc2)s1 (centres undefined),4120,1.4,2.4,2.2,4.6
Cc1cc(=O)[nH]c(SCc2nc3ccccc3s2)n1,4516,0.5,-6.6,26.6,-0.6
O=C(c1sc2ccccc2c1Cl)N1CCN(c2ccccn2)CC1,5573,1.5,13.7,11.1,1.1
CN(C)c1ccc(NC(=O)COC(=O)CCC(=O)c2ccc(F)cc2)cc1,21300*,-1.4,3.1,-6.3,-3.1
Fc1ccc(-c2n[nH]c(=S)n2Cc2ccccc2)cc1,3091,-1.8,1.8,-5.8,2.2
O=C(N/N=C/c1cccc(Cl)c1Cl)Nc1ccccc1,11180,-0.3,-1.3,4.2,-3.6
O=C(CN1CCCCC1)N/N=C/c1ccc(Cl)cc1Cl,3971,2.9,4.5,42.2*,3.1
O=C(CCNS(=O)(=O)c1ccc(Br)cc1)NCc1ccc2c(c1)OCO2,24584*,-2.1,-3.3,-2.7,-0.6
CCOc1ccc(NC(=O)CC2C(=O)N(c3ccccc3)C(=S)N2Cc2ccccn2)cc1 (centres undefined),9610,-0.7,1.7,-4.9,-2.0
Cc1nc2ccccc2n1CC(=O)NCCN1CCCC1,9872,0.3,3.6,5.0,-0.8
CC(C)n1c(N2CCCC2)nc2c1c(=O)[nH]c(=O)n2C,3676,0.7,-4.4,-11.6,0.1
CC1CCCN(CCOCCOc2ccc(Br)cc2Cl)C1 (centres undefined),2691,0.6,4.5,6.2,0.2
Cc1ccc(OCCN2C(=O)c3ccccc3C2=O)c(C)c1,8848,-0.6,2.2,-9.0,-2.4
O=C(N/N=C/c1ccc(Cl)cc1Cl)Nc1ccccc1,20342*,6.5,25.4,9.1,-13.0
Cc1cc(OC(C)C(=O)N(Cc2ccco2)C2CCS(=O)(=O)C2)ccc1Cl (centres undefined),5353,-0.4,-1.0,-0.8,-1.0
Clc1cccc(Oc2ncc(CN3CCOCC3)s2)c1,21630*,2.4,2.9,3.7,0.6
CC(=O)NCCn1c(SCc2ccc(C)cc2C)nc2ccccc2c1=O,23483*,-1.7,-3.8,-1.3,-1.8
COc1cc(/C=N/n2nnnc2N)ccc1O,23466*,-3.4,3.6,-8.7,-5.4
Cc1ccc(S(=O)(=O)N(CC(=O)N2CCN(c3ccc(F)cc3)CC2)C2CCCCC2)cc1,23859*,-1.2,7.2,-7.0,0.7
Nc1cc2c(cc1C(=O)c1ccc(Cl)cc1)OCCO2,22401*,?,6.3,-0.9,-2.8
COC(=O)Nc1sccc1C(=O)Nc1sccc1C(=O)OC,7544,1.5,-1.1,1.9,-2.7
c1ccc(-c2cnc(-c3ccccc3)nc2)cc1,7478,?,-7.7,12.1,4.7
Cc1cccc2c3nc4ccccc4nc3n(C)c12,4110,44.7*,165.3*,4.4,6.9

# Screening results as filed in PubChem.
